High-throughput results deposited in PubChem by Milwaukee Institute for Drug Discovery.
Sampled rows, rich in hits. Any-hit rate of the full collection: about 6.8%.
Cy5 interf NS3h – Cy5 fluorescence quenchers or enhancers, artefact control for HCV NS3 helicase inhibitor project, biochemical, ChemBridge library, Cy5 readout; Cy5-dT15 DNA with NS3h, fluorescence interference; actives lie on both sides; signal over control mean, under 1 quenches; fluorescence interference ratio at 100 µM; AID 720488, 2013; actives 6% (n = 16,000);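 active = compound fluorescence over control fluorescence at most 0.8, a quencher, or at least a set upper limit, an enhancer; inactive = ratio between 0.8 and the set upper limit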
HCV NS3h FP – HCV NS3 helicase inhibitors, primary screen, biochemical, fluorescence polarization, ChemBridge library | Hepatitis C virus NS3 helicase | NS3h Cy5-dT15 DNA binding | inhibition, % at 100 µM | actives 1.6% (n = 16,000) | AID 687043, 2013;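 active = inhibition above the average over every tested compound plus 3 SD, cut at about 40% in these data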
NS3h confirm – HCV NS3 helicase inhibitors, retest, confirmation, biochemical, fluorescence polarization, ChemBridge library. NS3h binding to Cy5-dT15 DNA. shares compounds with HCV NS3h FP. actives 20% (n = 240). AID 720485, 2013. inhibition, % at 100 µM;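 active = percent inhibition of 50% or more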
SSB-DNA FP CB – E. coli SSB-DNA binding inhibitors, counter-screen for HCV NS3 helicase inhibitor project, biochemical, fluorescence polarization, selected ChemBridge compounds; actives 40% (n = 240); E. coli SSB binding Cy5-dT15; inhibition, % at 100 µM; shares compounds with HCV NS3h FP;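 active = inhibition of at least 50%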;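 note: displacers lower Cy5 polarization so higher inhibition means more SSB displaced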
Target sequence (P0AGE0 whole entry, looked up): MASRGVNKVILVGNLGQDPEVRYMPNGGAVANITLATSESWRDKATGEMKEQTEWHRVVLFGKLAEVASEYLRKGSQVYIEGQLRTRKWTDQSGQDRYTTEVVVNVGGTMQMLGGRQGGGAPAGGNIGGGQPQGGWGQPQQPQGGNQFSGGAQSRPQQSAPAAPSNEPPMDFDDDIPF
Cy5 SSB fluor CB – Cy5 fluorescence interference with SSB-bound oligo, artefact control for HCV NS3 helicase inhibitor project, biochemical, E. coli SSB, selected ChemBridge compounds; shares compounds with HCV NS3h FP; Cy5-dT15/E. coli SSB fluorescence interference; actives lie on both sides; fluorescence interference ratio at 100 µM; actives 8% (n = 240); AID 720487, 2013;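 active = fluorescence interference ratio at or above 1.2, signal boosting, or at or below 0.8, signal quenching; inactive = ratio between 0.8 and 1.2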;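 note: ratio of compound well signal to mean negative control signal so 1 means no effect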
Cy5 fluor confirm – Cy5-DNA-NS3h complex fluorescence interference, confirmation, artefact control for HCV NS3 helicase inhibitor project, biochemical, ChemBridge library | shares compounds with HCV NS3h FP | Cy5-dT15 DNA/NS3h fluorescence interference counterscreen | fluorescence interference ratio at 100 µM, hits read low | actives 44% (n = 240);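 active = fluorescence interference ratio at or below 0.8 quencher or at or above a set limitenhancer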;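 note: ratio of compound fluorescence to mean of negative controls so 1 means no interference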
An asterisk follows results filed as active; + = active, no number.

SMILES | Cy5 interf NS3h | HCV NS3h FP | others
O=C1N=c2ccc(Br)cc2=C1c1sc(=S)n(C(Cc2ccccc2)C(=O)O)c1O (stereo unspecified) | 0.763* | 76.3* | NS3h confirm=30.9;SSB-DNA FP CB=66.0*;Cy5 SSB fluor CB=0.748*;Cy5 fluor confirm=0.838
C/C(=N/NS(=O)(=O)c1ccc(C)cc1)C(C)(C)CC(=O)O | 1.09 | -2.2
Cc1ccc(C(=O)Nc2ccc3oc(-c4ccc(F)cc4Cl)nc3c2)cc1[N+](=O)[O-] | 0.741* | 6.2
O=C(O)c1cc(-c2ccc(/C=C3/Sc4ccccc4C3=O)o2)ccc1O | 0.974 | 110.1* | NS3h confirm=60.5*;SSB-DNA FP CB=102.4*;Cy5 SSB fluor CB=0.836;Cy5 fluor confirm=0.686*
COc1ccc(Cl)cc1C(=O)Nc1cccc(Br)c1 | 1.01 | 13.5
NC1=NN(c2ccc(N)cc2)CC1 | 0.0757* | + | NS3h confirm=90.1*;SSB-DNA FP CB=100.0*;Cy5 SSB fluor CB=0*;Cy5 fluor confirm=0.0718*
CN1CCN(C(=O)CCN2C(=O)/C(=C/c3cccs3)SC2=S)CC1 | 0.577* | 0.3
CC(C)(C)OC(=O)COc1cc2oc(=O)c3c(c2cc1Cl)CCC3 | 1.07 | 5.9
O=C(Nc1ccc(Oc2ccccc2)cc1)c1ccc([N+](=O)[O-])cc1 | 1.03 | 2.5
O=C1/C(=C/c2ccc(F)cc2)SC(=S)N1C1CCS(=O)(=O)C1 (stereo unspecified) | 1.03 | 10.6
O=C1C2C3C=CC(C3)C2C(=O)N1c1ccc([N+](=O)[O-])cc1Br (stereo unspecified) | 0.993 | 4.2
CCn1c2ccccc2c2cc(-c3nn(-c4ccccc4)cc3C=C(C#N)C#N)ccc21 | 1.1 | 11.6
COc1cccc(C(=O)Nc2nnc(-c3ccc([N+](=O)[O-])cc3)s2)c1 | 0.97 | 7.8
CN(C)c1ccc(NS(=O)(=O)c2ccc(N3C(=O)CCC3=O)cc2)cc1 | 0.925 | 49.5* | NS3h confirm=31.9;SSB-DNA FP CB=61.2*;Cy5 SSB fluor CB=1.13;Cy5 fluor confirm=0.964
COc1ccc(C(=O)N/C(=C\c2ccc(-c3cccc([N+](=O)[O-])c3)o2)C(=O)NCc2cccnc2)cc1 | 0.82 | 3.3
O=C1NN(c2ccc(Cl)cc2)C(=O)/C1=C\c1ccc(-c2ccc(Cl)c(C(=O)O)c2)o1 | 0.804* | 52.1* | NS3h confirm=36.2;SSB-DNA FP CB=28.4;Cy5 SSB fluor CB=0.968;Cy5 fluor confirm=0.916
O=C1NC(=O)N(c2ccc(Cl)cc2)C(=O)/C1=C/c1ccc(-c2ccc(Cl)c(C(=O)O)c2)o1 | 1.05 | 67.2* | NS3h confirm=62.6*;SSB-DNA FP CB=76.9*;Cy5 SSB fluor CB=0.937;Cy5 fluor confirm=0.852
O=C(CCN1C(=O)/C(=C/c2cccs2)SC1=S)Nc1ccc(F)cc1 | 1.05 | 2.9
CCOc1c(/C=C2\C(=O)NN(c3ccccc3)C2=O)cccc1OC | 1.03 | 9.7
CC1=C(C#N)c2nc(N)c(C#N)c(C)c2/C1=C/c1ccc(-c2cccc(C(=O)O)c2)o1 | 1.14 | 121.0* | NS3h confirm=71.1*;SSB-DNA FP CB=152.2*;Cy5 SSB fluor CB=0.862;Cy5 fluor confirm=0.99
COc1cc(/C=N\n2nnnc2N)ccc1OCc1c(C)no[n+]1[O-] | 1.06 | 11.7
COc1ccc2occ(C(=O)c3ccc(N)cc3)c2c1 | 1.08 | 39.6 | NS3h confirm=6.6;SSB-DNA FP CB=18.7;Cy5 SSB fluor CB=0.872;Cy5 fluor confirm=0.85
CN(C)c1ccc(NS(=O)(=O)c2ccc(F)cc2)cc1 | 0.967 | 7.4
Cc1ccc(N2C(=O)C=CC2=O)c(Br)c1 | 1.01 | 76.5* | NS3h confirm=61.6*;SSB-DNA FP CB=6.6;Cy5 SSB fluor CB=0.941;Cy5 fluor confirm=0.955
O=C(Nc1cccc2c1C(=O)c1ccccc1C2=O)c1ccc(S(=O)(=O)N2CCOCC2)cc1 | 1.05 | 9.1
SMILES | Cy5 interf NS3h | HCV NS3h FP | others
O=C(Cc1ccccc1)NC(c1ccco1)c1ccc2cccnc2c1O (stereo unspecified) | 1.01 | 13.1
CC(=O)CC(=O)Nc1ccc(Cl)c(C(F)(F)F)c1 | 0.675* | 4.0
O=C1C(=O)N(c2nc3ccccc3s2)C(c2ccccc2F)C1=C(O)c1ccccc1 (stereo unspecified) | 0.948 | 5.9
Cc1nc(C=C2C(=O)C=Cc3ccccc32)c(O)o1 | 1.06 | -1.9
CC(=O)Oc1ccccc1/C=C1\C=C(c2ccc(Br)cc2)OC1=O | 0.83 | -2.4
Cc1ccc(S(=O)(=O)N=C(Nc2cccc([N+](=O)[O-])c2)c2ccccc2)cc1 | 0.945 | 1.3
